# Values joined by “and” are separate entries in the source; they are usually repeats but may differ in a detail not shown here. Equal entries are not always repeated. Records with an inconclusive call do not appear. Some structures have more than one record in an assay (separate samples or runs), and their calls can disagree. Active and inactive are the calls of the source. Unless noted, cut-off not given; nearly all actives show AC50 up to about 26 µM.
# Assays:
# [1] = growth inhibition of DIPG glioma cells, dose response, cell-based, SU-DIPG-XVII, MIPE5.0, CellTiter-Glo, qHTS (AID 1347060); conditions: SU-DIPG-XVII viability, CellTiter-Glo ATP luminescence;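 on AC50: cells exposed to compound for 48 hours before viability readout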
# [2] = viability loss in pontine glioma line – cell-based, SU-DIPG-XXV, MIPE5.0, CellTiter-Glo, qHTS, dose response (AID 1347065); conditions: CellTiter-Glo ATP luminescence;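 further: cells exposed to compound for 48 hours before ATP readout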
# [3] = JHH-DIPG-1 glioma cell viability, MIPE5.0 library, CellTiter-Glo luminescence, qHTS (AID 1347067); conditions: JHH-DIPG-1 glioma viability, CellTiter-Glo ATP luminescence;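 further: cells exposed to compound for 48 hours before readout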
# [4] = SU-DIPG-XXV glioma cell viability, MIPE5.0 library, qHTS (AID 1347068; cut-off not given, nearly all actives have IC50 up to about 30 µM;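 on IC50: cells exposed to compound for 48 hours before viability readout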)
# [5] = SU-DIPG-VI glioma cell viability, MIPE4.0 library, CellTiter-Glo luminescence, qHTS (AID 1347066; cut-off not given, nearly all actives have AC50 up to about 30 µM;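 further: cells exposed to compound for 48 hours before readout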); conditions: CellTiter-Glo ATP luminescence
# [6] = sensitizers of A549 cells to miR-34 induction, primary screen, imaging, A549 dox-inducible miR-34, nuclei and caspase counts (AID 1347080;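 active means compounds whose cell count with miR-34 switched on is under 0.7 times the count with it off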); conditions: A549 miR-34 inducible, Hoechst nuclei count, 48 h
# [7] = phospholipid biosynthesis inhibitors in animal cells, primary screen, cell-based, LOPAC library, screen 4 (AID 1347384; call rule not given here); conditions: phospholipid biosynthesis inhibition screen, at 10 µM
# [8] = viability rescue of complex I mutant cybrids, primary screen, cell-based, galactose medium, ATP luminescence (AID 1645843;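 active means z-score of at least 1.8 in each of two replicates, scored against plate mean and spread of sample wells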;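 further: positive z means more ATP and so rescue of galactose-driven cybrid death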); conditions: complex I mutant cybrid cells, 72 h, stronger effect = higher value
# [9] = kinase inhibitors against Plasmodium liver-stage infection, cell-based, known kinase inhibitor set, luminescence, hepatoma host viability (AID 624392; call rule not given here;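 further: infected cells incubated roughly two days before readout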); conditions: Plasmodium liver stage in hepatoma cells, luciferase luminescence, concentration not given here; liver cell % of control: measured here: host liver cell viability; parasite % of control: stronger effect = lower value
# [10] = modifiers of HSF1 nuclear foci, imaging, Selleck Cancer Library (AID 1347162; in the data active means plate-normalised HSF1 focus index below about 0.46); conditions: human cells, at 10 µM; SSMD: measured here: HSF1 foci SSMD mean; cell count: measured here: cell number; plate-normalised HSF1 focus index: stronger effect = lower value
# [11] = survival rescue of mitochondrial mutant cells in low glucose, primary screen, MELAS cybrids, Rieske KO mouse fibroblasts, CellTiter-Glo (AID 1508586;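 active means mean z-score across replicates of 1.96 or higher in either the MELAS or the Rieske mutant cell line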;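 further: z relative to plate mean and SD of compound and empty wells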)
# [12] = ovarian cancer cell viability with rucaparib, profiling panel, oncology-focused library, rucaparib conditional (AID 1508598;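 active means normalized viability below 100% at a tested concentration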); conditions: patient-derived ovarian cancer cells, CellTiter-Glo viability, 144 h, stronger effect = lower value
# [13] = stronger effect = lower value, cell number ratio, induced over uninduced
# [14] = measured here: relative caspase fold change +Dox/-Dox
# [15] = measured here: total cells with miR-34 induction, stronger effect = lower value
# [16] = measured here: total cells without miR-34 induction
structure (smiles),measurement,setting,value
COc1cc2c(cc1OC)CN(CCc1ccc(-n3nnc(-c4cc(OC)c(OC)cc4NC(=O)c4cc(=O)c5ccccc5o4)n3)cc1)CC2,outcome,[1],inactive
same,outcome,[2],inactive
same,outcome,[3],inactive
same,outcome,[4],inactive
O=C1OC2(CCC(C(=O)Nc3ccn(-c4ccccc4F)n3)CC2)c2cnccc21 (configuration not stated),outcome,[1],inactive
same,outcome,[2],inactive
same,outcome,[3],inactive
same,outcome,[4],inactive
Oc1ccc([C@@H]2Oc3ccc(O)cc3[C@@H]3CCC[C@@H]32)cc1,AC50,[1],13200 nM (active)
same,AC50,[2],11800 nM (active)
same,outcome,[5],inactive
CCO[C@@H]1OC(=O)C[C@@H]1NC(=O)[C@@H]1CCCN2C(=O)CC[C@H](NC(=O)c3nccc4ccccc34)C(=O)N12,outcome,[1],inactive
same,outcome,[2],inactive
same,outcome,[3],inactive
same,outcome,[4],inactive
CO[C@@H]1C(N(C)C(=O)c2ccccc2)C[C@H]2O[C@]1(C)n1c3ccccc3c3c4c(c5c6ccccc6n2c5c31)C(=O)NC4=O (some centres not stated),AC50,[1],934 nM (active)
same,AC50,[2],934 nM (active)
same,outcome,[5],inactive
COCCNc1cc(NC(=O)N2CCCc3cc(CN4CCN(C)CC4=O)c(C=O)nc32)ncc1C#N,outcome,[1],inactive
same,outcome,[2],inactive
same,outcome,[3],inactive
same,outcome,[4],inactive
O=c1c(-c2ccc(O)cc2)coc2c([C@@H]3O[C@H](CO)[C@@H](O)[C@H](O)[C@H]3O)c(O)ccc12,outcome,[1],inactive
same,outcome,[2],inactive
same,outcome,[3],inactive
same,outcome,[4],inactive
O=C([O-])C[O-].[Pt+2],outcome,[1],inactive
same,outcome,[2],inactive
same,outcome,[3],inactive
same,outcome,[4],inactive
O=C(Cc1ccccc1)Nc1nnc(CCSCCc2nnc(NC(=O)Cc3ccccc3)s2)s1,outcome,[1],inactive
same,AC50,[2],11800 nM (active)
same,AC50,[3],14800 nM (active)
same,outcome,[4],inactive
O=C(Nc1ccc2c(c1)CCN(Cc1ncn[nH]1)C2)c1ccccc1-c1ccc(C(F)(F)F)cc1,outcome,[1],inactive
same,outcome,[2],inactive
same,outcome,[3],inactive
same,outcome,[4],inactive
same,fold change,[6]; [13],1.03 (inactive)
same,fold change,[6]; [14],1.06
same,cell count,[6]; [15],8100
same,cell count,[6]; [16],7840
same,outcome,[7],inactive
same,z-score,[8],0.755 (inactive)
CC(C)(CO)n1cc(C(=O)c2cncc(NC(=O)Cc3ccc(Cl)cn3)c2)c2cnc(N)nc21,outcome,[1],inactive
same,outcome,[2],inactive
same,outcome,[3],inactive
same,outcome,[4],inactive
O=C(O)c1cnn(-c2nc3cc(OC(F)(F)F)c(Cl)cc3[nH]2)c1,outcome,[1],inactive
same,outcome,[2],inactive
same,outcome,[3],inactive
same,outcome,[4],inactive
CC(C)[C@](O)(c1ccc2cc(OC(F)F)c(OC(F)F)cc2c1)c1cn[nH]n1,outcome,[1],inactive
same,outcome,[2],inactive
same,outcome,[3],inactive
same,outcome,[4],inactive
CN1CCN(C(=O)[C@H]2[C@@H](C(=O)O)[C@H]3CC[C@@H]2O3)CC1,outcome,[1],inactive
same,outcome,[2],inactive
same,outcome,[3],inactive
same,outcome,[4],inactive
N[C@@H](CCC(=O)O)C(=O)N[C@@H](Cc1c[nH]c2ccccc12)C(=O)O,outcome,[1],inactive
same,outcome,[2],inactive
same,outcome,[3],inactive
same,outcome,[4],inactive
CNCCCOc1cc(F)c(-c2c(Cl)nc3ncnn3c2N[C@@H](C)C(F)(F)F)c(F)c1,AC50,[1],83.3 nM (active)
same,AC50,[2],118 nM (active)
same,AC50,[3],105 nM (active)
same,IC50,[4],235 nM (active)
C=CC(=O)N1CCC[C@H](n2c(=O)n(-c3ccc(Oc4ccccc4)cc3)c3c(N)ncnc32)C1,AC50,[1],590 nM (active)
same,AC50,[2],7420 nM (active)
same,AC50,[3],742 nM (active)
same,outcome,[4],inactive
Cc1cnc(NC(=O)c2cc(Oc3cnc(C(=O)N(C)C)nc3)c3cc(C)oc3c2)cn1,outcome,[1],inactive
same,outcome,[2],inactive
same,outcome,[3],inactive
same,outcome,[4],inactive
COc1ccc(S(=O)(=O)N[C@@H](CNc2nc(C)nc(N3CCC(c4ccc5c(n4)NCCC5)CC3)c2C)C(=O)O)cc1,outcome,[1],inactive
same,outcome,[2],inactive
same,outcome,[3],inactive
same,outcome,[4],inactive
O=C(Nc1cccc(Cl)c1)Nc1ncc(CCNc2ncnc3ccsc23)s1,liver cell % of control,[9],68.4% and 82.5% and 102%
same,parasite % of control,[9],0.394% (inactive) and 0.318% (inactive) and 0.473% (active)
same,AC50,[1],16.6 nM (active)
same,AC50,[2],525 nM (active)
same,AC50,[3],16600 nM (active)
same,IC50,[4],11800 nM (active)
same,fold change,[6]; [13],1.06 (inactive)
same,fold change,[6]; [14],1.09
same,cell count,[6]; [15],2320
same,cell count,[6]; [16],2200
same,SSMD,[10],1.43
same,cell count,[10],7300
same,plate-normalised HSF1 focus index,[10],1.08 (inactive)
same,z-score,"[11]; MELAS cybrid survival, CellTiter-Glo 48 h, stronger effect = higher value",-0.144 (inactive)
same,z-score,"[11]; Rieske KO mouse fibroblast survival, CellTiter-Glo 72 h",-1.82
same,viability,"[12]; at 0.000305 µM, OCI-C5x cells, with rucaparib 10 µM, 100% = cells with rucaparib alone",108% (inactive)
same,viability,"[12]; at 0.000305 µM, OCI-C5x cells, without rucaparib",107% (inactive)
same,viability,"[12]; at 0.000305 µM, OCI-P5x cells, with rucaparib 20 µM, 100% = cells with rucaparib alone",122% (inactive)
same,viability,"[12]; at 0.000305 µM, OCI-P5x cells, without rucaparib",122% (inactive)
same,viability,"[12]; at 0.00122 µM, OCI-C5x cells, with rucaparib 10 µM, 100% = cells with rucaparib alone",98.1% (active)
same,viability,"[12]; at 0.00122 µM, OCI-C5x cells, without rucaparib",97.4% (active)
same,viability,"[12]; at 0.00122 µM, OCI-P5x cells, with rucaparib 20 µM, 100% = cells with rucaparib alone",115% (inactive)
same,viability,"[12]; at 0.00122 µM, OCI-P5x cells, without rucaparib",94.7% (active)
same,viability,"[12]; at 0.00488 µM, OCI-C5x cells, with rucaparib 10 µM, 100% = cells with rucaparib alone",95.1% (active)
same,viability,"[12]; at 0.00488 µM, OCI-C5x cells, without rucaparib",96.5% (active)
same,viability,"[12]; at 0.00488 µM, OCI-P5x cells, with rucaparib 20 µM, 100% = cells with rucaparib alone",112% (inactive)
same,viability,"[12]; at 0.00488 µM, OCI-P5x cells, without rucaparib",91.7% (active)
same,viability,"[12]; at 0.0195 µM, OCI-C5x cells, with rucaparib 10 µM, 100% = cells with rucaparib alone",112% (inactive)
same,viability,"[12]; at 0.0195 µM, OCI-C5x cells, without rucaparib",109% (inactive)
same,viability,"[12]; at 0.0195 µM, OCI-P5x cells, with rucaparib 20 µM, 100% = cells with rucaparib alone",99.4% (active)
same,viability,"[12]; at 0.0195 µM, OCI-P5x cells, without rucaparib",85.1% (active)
same,viability,"[12]; at 0.0781 µM, OCI-C5x cells, with rucaparib 10 µM, 100% = cells with rucaparib alone",91.8% (active)
same,viability,"[12]; at 0.0781 µM, OCI-C5x cells, without rucaparib",109% (inactive)
same,viability,"[12]; at 0.0781 µM, OCI-P5x cells, with rucaparib 20 µM, 100% = cells with rucaparib alone",99.1% (active)
same,viability,"[12]; at 0.0781 µM, OCI-P5x cells, without rucaparib",85.1% (active)
same,viability,"[12]; at 0.313 µM, OCI-C5x cells, with rucaparib 10 µM, 100% = cells with rucaparib alone",91.9% (active)
same,viability,"[12]; at 0.313 µM, OCI-C5x cells, without rucaparib",103% (inactive)
same,viability,"[12]; at 0.313 µM, OCI-P5x cells, with rucaparib 20 µM, 100% = cells with rucaparib alone",96.5% (active)
same,viability,"[12]; at 0.313 µM, OCI-P5x cells, without rucaparib",81.4% (active)
same,viability,"[12]; at 1.25 µM, OCI-C5x cells, with rucaparib 10 µM, 100% = cells with rucaparib alone",94.3% (active)
same,viability,"[12]; at 1.25 µM, OCI-C5x cells, without rucaparib",108% (inactive)
same,viability,"[12]; at 1.25 µM, OCI-P5x cells, with rucaparib 20 µM, 100% = cells with rucaparib alone",97.9% (active)
same,viability,"[12]; at 1.25 µM, OCI-P5x cells, without rucaparib",88.4% (active)
same,viability,"[12]; at 5 µM, OCI-C5x cells, with rucaparib 10 µM, 100% = cells with rucaparib alone",170% (inactive)
same,viability,"[12]; at 5 µM, OCI-C5x cells, without rucaparib",150% (inactive)
same,viability,"[12]; at 5 µM, OCI-P5x cells, with rucaparib 20 µM, 100% = cells with rucaparib alone",51.5% (active)
same,viability,"[12]; at 5 µM, OCI-P5x cells, without rucaparib",61.4% (active)

# Reference: PubChem BioAssay
